Results filed as inconclusive are left out. The source made the active and inactive calls. Unless noted, calls follow the shape of the dose curve; as a rule, active = well fitted curve in the direction sought with a large enough effect; inconclusive = small, poorly fitted or top-dose-only effect, or another doubt; inactive = no such curve, though single readings can be large; an effect the other way counts as inactive or inconclusive.

Assay [1] can be described thus: Quantitative High-Throughput drug screen in 47 multiple myeloma cell lines against the NCATS MIPE library collection: OCIMY7_PLB cell viability assay (AID 1918987). Also: potency is read from the fitted curve at half-maximal effect; nearly all actives have a fitted effect of over 65% in size. Put shortly: (§1)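 500 cells/well per myeloma line exposed to pinned MIPE 4.0 compounds for 48 h at 37 °C, 5% CO2. Viability read as ATP by CellTiter-Glo luminescence, normalised to DMSO-only (100%) and media-only (0%) wells.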

A short description of assay [2]: Quantitative High-Throughput drug screen in 47 multiple myeloma cell lines against the NCATS MIPE library collection: OCIMY5_PLB cell viability assay (AID 1918988). Also: potency is read from the fitted curve at half-maximal effect; nearly all actives have a fitted effect of over 65% in size. Summed up:
as §1

Assay [3] in a line: Quantitative High-Throughput drug screen in 47 multiple myeloma cell lines against the NCATS MIPE library collection: OPM1_PLB cell viability assay (AID 1918989). Also: nearly all actives have a fitted effect of over 40% in size. Also: potency is read from the fitted curve at half-maximal effect. Put shortly:
as §1

The nature of assay [4]: Quantitative High-Throughput drug screen in 47 multiple myeloma cell lines against the NCATS MIPE library collection: SKMM1_PLB cell viability assay (AID 1919863). Also: potency is read from the fitted curve at half-maximal effect; nearly all actives have a fitted effect of over 35% in size. The note with it: SKMM1 myeloma viability, CellTiter-Glo ATP, 48 h; viability: stronger effect = lower value. Summed up:
as §1
In general terms: Cellular ATP, detected with luciferase, serves as a proxy for viable cell number.

Assay [5] is described as follows: Quantitative High-Throughput drug screen in 47 multiple myeloma cell lines against the NCATS MIPE library collection: U266_ATCC cell viability assay (AID 1919864). Also: potency is read from the fitted curve at half-maximal effect; nearly all actives have a fitted effect of over 35% in size. Put shortly: as §1
A short description of assay [6]: Quantitative High-Throughput drug screen in 47 multiple myeloma cell lines against the NCATS MIPE library collection: XG6_PLB cell viability assay (AID 1919865). Also: nearly all actives have a fitted effect of over 40% in size. Also: potency is read from the fitted curve at half-maximal effect. Put shortly: as §1
A short description of assay [7]: Quantitative High-Throughput drug screen in 47 multiple myeloma cell lines against the NCATS MIPE library collection: XG1_PLB cell viability assay (AID 1919866). Also: nearly all actives have a fitted effect of over 35% in size. Also: potency is read from the fitted curve at half-maximal effect. Summed up:
as §1

Assay [8] in a line: Quantitative High-Throughput drug screen in 47 multiple myeloma cell lines against the NCATS MIPE library collection: VP6_DJ cell viability assay (AID 1919867). Also: nearly all actives have a fitted effect of over 40% in size. Also: potency is read from the fitted curve at half-maximal effect. Summed up: as §1
Assay [9] in a line: Quantitative High-Throughput drug screen in 47 multiple myeloma cell lines against the NCATS MIPE library collection: UTMC2_PLB cell viability assay (AID 1919868). Also: nearly all actives have a fitted effect of over 55% in size. Also: potency is read from the fitted curve at half-maximal effect. The note with it: CellTiter-Glo ATP luminescence, 48 h; viability (% of DMSO control): at 45.8 µM (top of the series) unless noted. Put shortly: as §1
A short description of assay [10]: Quantitative High-Throughput drug screen in 47 multiple myeloma cell lines against the NCATS MIPE library collection: PE2_PLB cell viability assay (AID 1919869). Also: nearly all actives have a fitted effect of over 35% in size. Also: potency is read from the fitted curve at half-maximal effect. Put shortly:
as §1

A short description of assay [11]: Quantitative High-Throughput drug screen in 47 multiple myeloma cell lines against the NCATS MIPE library collection: PCM6_Riken cell viability assay (AID 1919870). Also: nearly all actives have a fitted effect of over 30% in size. Also: potency is read from the fitted curve at half-maximal effect. Summed up:
as §1

A short description of assay [12]: Quantitative High-Throughput drug screen in 47 multiple myeloma cell lines against the NCATS MIPE library collection: RPMI8226_ATCC cell viability assay (AID 1919871). Also: nearly all actives have a fitted effect of over 30% in size. Also: potency is read from the fitted curve at half-maximal effect. Summed up: as §1
A short description of assay [13]: Quantitative High-Throughput drug screen in 47 multiple myeloma cell lines against the NCATS MIPE library collection: OPM2_DSMZ cell viability assay (AID 1919872). Also: nearly all actives have a fitted effect of over 30% in size. Also: potency is read from the fitted curve at half-maximal effect. Summed up: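 CellTiter-Glo luminescence (ATP) after 48 h compound exposure, 37C/5% CO2; 500 cells/well; MIPE 4.0 approved/investigational drugs pinned in; DMSO = 100%, media only = 0% viability.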
A short description of assay [14]: Quantitative High-Throughput drug screen in 47 multiple myeloma cell lines against the NCATS MIPE library collection: KMS11_JCRBsus cell viability assay (AID 1919873). Also: nearly all actives have a fitted effect of over 50% in size. Also: potency is read from the fitted curve at half-maximal effect. Put shortly:
as §1

A short description of assay [15]: Quantitative High-Throughput drug screen in 47 multiple myeloma cell lines against the NCATS MIPE library collection: KMS28BM_JCRB cell viability assay (AID 1919874). Also: nearly all actives have a fitted effect of over 35% in size. Also: potency is read from the fitted curve at half-maximal effect. Put shortly: as §1
A short description of assay [16]: qHTS drug screen for cell cycle checkpoint inhibitors in PARPi-resistant BRCA-mutant ovarian cancer cell lines. (AID 1963452; calls by dose curve; also: potency is read from the fitted curve at half-maximal effect). The note with it: PEO1/OlaR viability, CellTiter-Glo luminescence, 96 h; for Z-AUC: stronger effect = lower value. Summed up: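 PEO1, PEO4 and PEO1/OlaR ovarian cancer cells, 600 per well, exposed 96 h at 37C to a dilution series. Viability read by CellTiter-Glo luminescence, normalized to DMSO and empty wells; activity summarized as Z-AUC.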

Assay [17] in a line: Quantitative High-Throughput drug screen in 47 multiple myeloma cell lines against the NCATS MIPE library collection: KMS34_JCRB cell viability assay (AID 1918985). Also: nearly all actives have a fitted effect of over 40% in size. Summed up:
as §1

Assay [18] can be described thus: qHTS for identification of novel therapeutic agents for treatment of microphthalmiaassociated transcription factor (MiT) renal cell carcinoma (RCC) (AID 1963991).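 Also: curves scaled with 100% = DMSO viability and 0% = empty wells.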 The note with it: CellTiter-Glo, 48 h, stronger effect = lower value. Summed up:
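UOK109/UOK124/UOK145 (TFE3 fusions, three partners); 500 cells/well; MIPE v4.0, 1912 cpds, 11 conc.; 48 h, 37 C; CellTiter-Glo, 15 min RT; lum. Norm.: DMSO 100%, empty 0%.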

Assay [19] can be described thus: qHTS profiling for inhibitors of Plasmodium falciparum proliferation (AID 504749).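 Also: 0% = DMSO vehicle and full inhibition = artemisinin control; nearly all actives have a fitted effect of over 60% in size.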 The note with it: P. falciparum in erythrocytes, SYBR Green DNA, 72 h, at 28.7 µM (top of the series). Summed up:
(§2)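 P. falciparum-infected erythrocytes (0.3% parasitemia, 2.5% hematocrit) incubated with compound 72 h at 37 C, 5% CO2. Parasite DNA detected by SYBR Green after lysis, overnight at room temperature; normalised to 0.29 uM artemisinin and DMSO.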
(Quantitative high-throughput screening tests each substance at several concentrations.)

A further assay concerns 3D7. Described as above. The note with it: P. falciparum in erythrocytes, SYBR Green DNA, 72 h; series mostly up to 28.7 µM. Summed up:
as §2

Where [20] appears, read: measured here: PEO1 parental Z-AUC.
Setting [21] is: TFE3-RCC UOK109 viability, measured here: UOK109 Z-AUC.
Setting [22] is: TFE3-RCC viability, measured here: UOK124 Z-AUC.
Where [23] appears, read: TFE3-RCC viability, measured here: UOK145 Z-AUC.

In the case of `COc1cc(C)c(Sc2cnc(NC(=O)c3ccc(CNC(C)C(C)C)cc3)s2)cc1C(=O)N1CCN(C(C)=O)CC1` (stereo not given), the Potency is 10.5 µM (active) in assay [1]; 5.26 µM (active) in [2]; 18.7 µM (active) in assay [3]; 18.7 µM (active) in assay [4]; 23.5 µM (active) in assay [5]; 16.6 µM (active) in assay [6]. Besides, the Potency in assay [7] is 18.7 µM (active); in [8] it was 7.43 µM (active); in [9], 4.18 µM (active); in assay [10] it was 13.2 µM (active); in assay [11], 23.5 µM (active); in assay [12], 14.8 µM (active). Also, the Potency in [13] is 20.9 µM (active); in [14], 8.33 µM (active); in assay [15], 13.2 µM (active). Moreover, the Z-AUC was -0.385 (inactive) in assay [16], -0.662 in assay [16] (setting [20]) and -0.689 in assay [16] (measured here: PEO4 Z-AUC).

As for `Cc1cn2cc(C(=O)N(C)CCO)cc(N[C@@H]3CCOc4cccc(C)c43)c2n1`, the Potency entry in assay [17], in assay [3], in assay [6], in [7], in assay [9] and in assay [10] was “inactive” throughout. In addition, the Potency entry in [12], in assay [14] and in assay [15] was “inactive” in each case. Further, the Z-AUC in [16] is 1.4 (inactive); in [16] (setting [20]), 1.4; in assay [16] (measured here: PEO4 Z-AUC), 1.61.

`O=C(O)CO.[NH2-].[NH2-].[Pt+2]`: the Potency result in assay [17], in assay [3], in assay [6], in assay [7], in assay [8] and in assay [10] was “inactive” throughout. In addition, the Potency result (in assay [11]; in assay [12]; in assay [13]; in [14]; in assay [15]; in the assay with 3D7) was “inactive” throughout. For the same compound, the z-score came to 0.642 in assay [18] (setting [21]), 1.56 in assay [18] (setting [22]) and 1.18 in [18] (setting [23]). The activity, negative = inhibition in assay [19] (parasite line A) is 12% (inactive); in [19] (parasite line B), 15.6% (inactive).

With `c1ccc2c(CCNc3ccc(Nc4ccncc4)cc3)c[nH]c2c1`, the Potency in [1] is 8.33 µM (active); in [2] it was 20.9 µM (active); in assay [3] it was 18.7 µM (active); in assay [5], 20.9 µM (active); in assay [6], 23.5 µM (active); in [7], 20.9 µM (active). In addition, the Potency was 23.5 µM (active) in assay [8]; 16.6 µM (active) in assay [10]; 20.9 µM (active) in assay [12]; 14.8 µM (active) in assay [14]; 11.8 µM (active) in assay [15]; 1.23 µM (active) in assay [16]. The Potency result in [13] was “inactive”. The Z-AUC in assay [16] (setting [20]) is -1.4; in assay [16] (measured here: PEO4 Z-AUC), -1.17.

For `CS(=O)(=O)c1ccc(-c2cnc(N)c(C(=O)Nc3ccccc3)n2)cc1`, the Potency is 1.66 µM (active) in assay [1], 2.64 µM (active) in assay [2] and 10.5 µM (active) in [3]. Moreover, the Potency entry in assay [8], in assay [12], in [13] and in assay [15] was “inactive” in each case. For the same compound, the Z-AUC in assay [16] was -0.54 (inactive); in assay [16] (setting [20]), -0.901; in assay [16] (measured here: PEO4 Z-AUC), -1.14. Further, the values for the z-score in assay [18] (setting [21]), in assay [18] (setting [22]) and in assay [18] (setting [23]) were 0.172, 0.911 and 0.761, respectively.

Consider `COc1cc2c(Oc3ccc4[nH]c(C)cc4c3F)ncnc2cc1OCCCN1CCCC1`, for which the Potency was 6.62 µM (active) in assay [1]; 23.5 µM (active) in [2]; 5.9 µM (active) in assay [3]; 20.9 µM (active) in assay [4]; 26.4 µM (active) in [5]; 2.35 µM (active) in assay [6]. In addition, the Potency is 3.32 µM (active) in assay [7]; 4.69 µM (active) in assay [8]; 26.4 µM (active) in assay [9]; 13.2 µM (active) in [10]; 2.96 µM (active) in [14]; 16.6 µM (active) in [15]. Further, the results for the Z-AUC in assay [16], in [16] (setting [20]) and in assay [16] (measured here: PEO4 Z-AUC) were -0.035 (inactive), 0.995 and 0.0837, respectively.

Source of the values: PubChem BioAssay (NCATS).
